Hits are enriched below; roughly 2.6% of the tested compounds scored in any of these assays.
Prx2 Sm inh: blocks S. mansoni peroxiredoxin 2 enzymatic activity; hit rate 0.07% among 65,000; S. mansoni Prx2 activity coupled to TGR/GSH (TGR is thioredoxin glutathione reductase), NADPH fluorescence loss, qHTS; Potency, µM
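Prx2 inhibition was measured as reduced NADPH consumption when electrons flowed from NADPH through TGR and glutathione to Prx2 and H2O2. Plates were read kinetically over 8 min; enzyme reagents were held at 4 deg C during dispensing.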
AmpC inh no det: AmpC beta-lactamase inhibition, detergent-free assay; AmpC nitrocefin hydrolysis, absorbance 480 nm, no detergent; Potency, µM (series often up to 28.7 µM); hit rate 1.8% among 71,000; AID 585
Target sequence (P00811 whole entry, looked up): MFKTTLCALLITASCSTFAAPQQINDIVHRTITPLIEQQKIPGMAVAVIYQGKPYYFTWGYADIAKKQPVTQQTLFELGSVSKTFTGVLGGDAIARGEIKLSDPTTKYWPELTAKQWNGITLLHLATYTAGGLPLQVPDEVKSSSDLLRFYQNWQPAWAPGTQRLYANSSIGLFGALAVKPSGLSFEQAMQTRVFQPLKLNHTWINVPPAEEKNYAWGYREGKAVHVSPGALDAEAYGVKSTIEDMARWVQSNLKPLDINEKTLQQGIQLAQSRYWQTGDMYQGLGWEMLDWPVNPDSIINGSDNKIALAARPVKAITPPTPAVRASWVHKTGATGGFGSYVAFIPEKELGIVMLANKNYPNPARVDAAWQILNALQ
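AmpC, 20 mM phosphate pH 7.0; 15 min cpd preinc, RT; start with nitrocefin (800 uM stock); A480 kinetic read, 20 s intervals, 4 min. No-enzyme wells = negative control.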
Anthrax LT inh: anthrax lethal toxin internalization inhibition | Cells, anthrax lethal toxin internalization, FRET ratio (460/530) | Potency, µM (series often up to 40 µM), most hits filed as inhibitors | hit rate 0.67% among 70,000; note: nearly all actives have a fitted effect of over 50% in size
AmpC det inh: AmpC beta-lactamase inhibition, detergent assay; hit rate 0.09% among 71,000; purified AmpC, nitrocefin hydrolysis with detergent; Potency, µM (doses to about 28.7 µM); AID 584; P00811; active = well fitted curve in the direction sought with a large enough effect; inconclusive = small, poorly fitted or top-dose-only effect
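E. coli AmpC (5.3 nM) in 20 mM phosphate pH 7.0 with 0.01% Triton X-100, preincubated 15 min RT with compound; nitrocefin (2 uL of 800 uM stock) hydrolysis followed by 480 nm absorbance every 20 s over 4 min.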
Large screens that a line does not name were inactive; [ ] = dose if it differs, or a comment. Unless noted, calls come from the whole dose curve.

Cn1c(Cn2c(=O)sc3ccccc32)nnc1SCC(=O)N1CCCCCC1	AmpC inh no det 4µM[single pt active], Anthrax LT inh inconclusive
Cc1ccc(C)c(C(=N)c2ccccc2Cc2ccccc2)c1	none
COC(=O)C1=C(C)N(Cc2ccccc2)[C@]23O[C@](C(=O)OC)(C(=O)N2C1c1ccccc1)C(C(=O)OC)=C3C(=O)OC (some centres not stated)	none (no result: Prx2 Sm inh, AmpC inh no det, AmpC det inh)
O=C(NCc1ccccc1)c1c[nH]c2ccc(S(=O)(=O)Nc3ccc4c(c3)OCCO4)cc2c1=O	AmpC inh no det 10µM
O=C(CSc1nnc(Cc2cc(=O)[nH]c(=O)[nH]2)n1-c1ccc(F)cc1)NC1CCCC1	AmpC inh no det 4µM[single pt active]
CSC([N-]/N=C/c1cccc(C)n1)=[S]=[Cu].CS[C@H]([S-])[N-]/N=C/c1cccc(C)n1	Anthrax LT inh inconclusive
CC(=O)C1=C(C)NC(SCC(=O)c2cc(Cl)ccc2Cl)=C(C#N)C1c1ccco1 (configuration not stated)	AmpC inh no det inconclusive, Anthrax LT inh 10µM (no result: Prx2 Sm inh)
CCOC(=O)c1c(NC(=O)c2noc3c2CCCC3)sc2c1CCCC2	none
Nc1c(C(=O)Nc2ccc3c(c2)OCCO3)nnn1CCc1ccccc1	AmpC inh no det 4µM[single pt active], Anthrax LT inh inconclusive
Cc1ccc(S(=O)(=O)CCC(=O)c2ccc(O)cc2O)cc1	AmpC inh no det 12.6µM, Anthrax LT inh 12.6µM (no result: Prx2 Sm inh)
COc1ccc(CC(=O)Nc2cccc(-c3nnc(-c4cccc(C)c4)o3)c2)cc1OC	Anthrax LT inh inconclusive
O=C(Nc1cccc(-c2nc3ncccc3o2)c1)c1cc2ccccc2o1	Anthrax LT inh 3.16µM
CC(NC(=O)c1cc(-c2ccc(O)cc2)on1)c1ccccc1 (configuration not stated)	none
CC(C)N(CCCNC(=O)CC1Oc2ccccc2NC1=O)Cc1ccccc1 (configuration not stated)	AmpC inh no det 4µM[single pt active]
CNCCCCOc1ccccc1Cc1ccccc1	Anthrax LT inh 32µM
COc1ccc(-c2oc3cc(OC)c(OC(C)=O)c(OC)c3c(=O)c2OC)cc1OC(C)=O	Prx2 Sm inh 37, Anthrax LT inh inconclusive
Cc1ccc2c(c1)NC(=O)C(CC(=O)NCCCN1CCN(C3CCCCC3)CC1)O2 (configuration not stated)	none
COc1ccc(CCNC(=O)CSc2nc(N)c(C#N)c(-c3cccs3)c2C#N)cc1OC	Anthrax LT inh inconclusive
C=CCOCC1CO1 (configuration not stated)	none (no result: Prx2 Sm inh)
CCN1CCN(C(=O)C(NS(=O)(=O)c2ccc3nc(C)sc3c2)C(C)C)CC1 (configuration not stated)	none
O=C(CC1Oc2ccccc2NC1=O)NCCCN1CCCC1=O (configuration not stated)	AmpC inh no det 4µM[single pt active]
CC1=C(C(=O)Nc2ccccc2)C(c2ccco2)C(C#N)=C(SCC(=O)OC(C)C)N1 (configuration not stated)	Anthrax LT inh inconclusive (no result: Prx2 Sm inh)
Cc1cc(NS(=O)(=O)c2ccc(NC(=O)COc3ccccc3C(C)C)cc2)no1	AmpC inh no det 4µM[single pt active]
COc1cccc(NS(=O)(=O)c2nc3nc(C)cc(C)n3n2)c1	AmpC inh no det 3.98µM[single pt active]
CN1CCN(C2=C(Cl)C(=O)N(c3cccc(Cl)c3)C2=O)CC1	none (no result: Prx2 Sm inh)
CCOc1ccc(C(=O)c2ccc(OCC)c(N)c2)cc1N	Anthrax LT inh 10µM (no result: Prx2 Sm inh)
CCCc1cc(C(=O)Nc2cc(Br)ccc2O)no1	AmpC inh no det 16µM[single pt active], Anthrax LT inh inconclusive
COc1cccc(NC(=O)Cn2nnc(C(=O)Nc3ccccc3)c2N)c1	none
O=c1c2ccccc2sn1-c1ccc(S(=O)(=O)N2CCCCC2)cc1	Anthrax LT inh 0.159µM
Cc1ccc2nc(-c3ccc(N)cc3)sc2c1S(=O)(=O)O	Anthrax LT inh inconclusive (no result: Prx2 Sm inh)
COc1ccc(O[C@H]2C=C[C@@H](c3ccccc3)O[C@H]2COC(=O)CC/C(C)=N\O[C@@H](C)c2cn([C@H](CO)Cc3ccccc3)nn2)cc1	none (no result: Prx2 Sm inh, AmpC inh no det, AmpC det inh)
CCCCNc1nc(N(C)c2ccccc2)nc(-n2ccnc2)n1	Anthrax LT inh 13µM
O=C1Nc2ccccc2OC1CC(=O)N1CCOCC1 (configuration not stated)	AmpC inh no det 3.2µM[single pt active]
CC(=O)c1c(O)c(C)c(O)c2c1OC1=CC(=O)[C@H](C(C)=O)C(=O)[C@]12C	Anthrax LT inh inconclusive
O=c1cc(-c2ccc(Cl)cc2)[nH][nH]1	none
O=C(NCc1ccc2c(c1)OCO2)c1ccc(NS(=O)(=O)c2ccc3c(c2)OCCO3)cc1	AmpC inh no det 10µM
C=CCSC1=N/C(=C\c2ccc3c(c2)OCO3)C(=O)S1	AmpC inh no det 3.98µM
COc1ccccc1NC(=O)c1nnn(CC(=O)Nc2ccccc2)c1N	none
CC1CCCCN1CCNC(=O)c1cc2c(=O)n(C)c3ccccc3c2n1C (configuration not stated)	Anthrax LT inh 2.5µM
COc1cc2c(=O)n(Cc3ccco3)c(=O)n(CC(=O)c3ccc(Br)cc3)c2cc1OC	none
O=[N+]([O-])/C=C\c1cc2ccccc2[nH]1	none
NS(=O)(=O)C[C-]1C=C[CH]([Sb-]([Cl])([Cl])([Cl])([Cl])[Cl])C=C1.c1ccncc1 (configuration not stated)	Prx2 Sm inh inconclusive
CCOC(=O)c1c(NC(=O)c2ccc(Br)o2)sc(C)c1CC	Anthrax LT inh 5µM (no result: Prx2 Sm inh)
Cc1ccc(C2CC(c3ccccc3C)n3nc(N)nc3N2)cc1 (configuration not stated)	AmpC inh no det 4µM[single pt active]
Cc1cc(C(=O)NCCN2CCCCC2C)n(-c2ccccc2)n1 (configuration not stated)	none
Oc1ccc2c3c1O[C@H]1c4c(c5ccccc5n4Cc4ccccc4)C[C@]4(O)[C@H](C2)N(CC2CC2)CC[C@@]314	Anthrax LT inh 25µM
Cc1cc(=O)[nH]c(SCc2cc(=O)n3nc(C)sc3n2)n1	AmpC inh no det 4µM[single pt active]
O=C(Nc1cnn(Cc2ccc(F)cc2)c1)c1cc(-c2ccc(Br)cc2)on1	none
COc1ccc(OC)c(NC(=O)c2nnn(CCc3ccccc3)c2N)c1	AmpC inh no det 3.98µM[single pt active]
Cc1[nH]nc2nc(SCC(=O)NCC3CCCO3)n(-c3ccc(Br)cc3)c(=N)c12 (configuration not stated)	none
Cc1nnc2ccc(N3CCC(C(N)=O)(N4CCCCC4)CC3)nn12	AmpC inh no det 4µM[single pt active]
Cn1c(C(=O)NCCN2CCOCC2)cc2c(=O)n(C)c3ccccc3c21	none
COc1ccc(S(=O)(=O)n2nc(OC(=O)c3ccc(C)cc3)cc2N)cc1	AmpC inh no det 13µM
CCCSc1nc(C)cc(=O)[nH]1	none
Nc1nc(C(=O)N2CCOCC2)nn1C(=O)c1ccc(Cl)cc1	AmpC inh no det 4µM[single pt active]
Cc1ccc(-c2noc(CN3CCC(C(N)=O)CC3)n2)cc1	none
Cc1cccc(-n2c(Cc3cc(=O)[nH]c(=O)[nH]3)nnc2SCC(=O)NCC2CCCO2)c1 (configuration not stated)	AmpC inh no det 4µM[single pt active]
Oc1ccc2c3c1O[C@H]1c4[nH]c5ccccc5c4C[C@]4(O)[C@H](C2)N(CC2CC2)CC[C@@]314	Anthrax LT inh inconclusive
